One may read the AC50 as the midpoint of the concentration-response curve, whichever way the signal moves.

Each structure is given as a SMILES string. About 5,100 (32%) of roughly 16,000 compounds were called active. Inconclusive results (about 25%) are left out. The call rests on the fitted dose curve; in most records, active means well fitted curve in the direction sought with a large enough effect; inconclusive means small, poorly fitted or top-dose-only effect, or effect the other way; inactive means no such curve, though single readings can be large or run the other way. The list shows a part of the results.
On the % scale 0 is the no-effect control and ±100 the full control effect.

The assay deals with Cytochrome P450 3A4 (Homo sapiens) (UniProt P08684). Kind of assay: Cytochrome panel assay with activity outcomes. To be noted: recombinant CYP, pro-luciferin dealkylation, luminescence, p450-cyp3a4; series mostly up to 57.1 µM; activity, negative = inhibition: at the top concentration.
Chain of Cytochrome P450 3A4 (Homo sapiens) (P08684 whole entry, looked up): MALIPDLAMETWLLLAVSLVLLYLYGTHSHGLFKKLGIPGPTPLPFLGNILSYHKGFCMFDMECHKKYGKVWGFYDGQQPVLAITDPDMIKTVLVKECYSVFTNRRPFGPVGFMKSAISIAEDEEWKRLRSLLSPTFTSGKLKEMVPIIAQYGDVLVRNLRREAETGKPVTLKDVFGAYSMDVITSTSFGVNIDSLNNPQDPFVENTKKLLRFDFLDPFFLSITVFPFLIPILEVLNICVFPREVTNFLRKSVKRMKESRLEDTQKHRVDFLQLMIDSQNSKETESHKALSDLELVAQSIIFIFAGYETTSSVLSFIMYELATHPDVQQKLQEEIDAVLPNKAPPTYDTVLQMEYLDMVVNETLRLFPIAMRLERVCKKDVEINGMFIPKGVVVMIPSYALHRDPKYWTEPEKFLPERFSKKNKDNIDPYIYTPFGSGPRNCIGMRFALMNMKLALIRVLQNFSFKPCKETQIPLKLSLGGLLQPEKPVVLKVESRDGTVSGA
Consider `O=C(Cn1cnc2c(oc3ccccc32)c1=O)NCc1ccco1`, for which the “activity, negative = inhibition” value was -25.9% (inactive).
Take `O=C(NC1CCCCC1)C(c1cccs1)N(Cc1cccs1)C(=O)c1ccco1` (configuration not stated): the concentration at half-maximal activity (AC50) is 3.16 µM (active).
With `CCCC[C@H](CC)CN1CN(C[C@@H](CC)CCCC)CC(C)(N)C1`, the activity, negative = inhibition was -17.4% [at 25.6 µM] (inactive).
On to `CC1=NN(c2ccccc2)C(=O)/C1=C\N1CC(C)OC(C)C1` (configuration not stated), for which the “activity, negative = inhibition” value was -26.3% (inactive).
For `CC(=O)c1cc2c(cc1NC(=O)CCCC(=O)O)OCO2`, the “activity, negative = inhibition” value was -24.3% (inactive).
For the compound `C=C(C)C1CC=C(C)/C(=N/NC(=O)c2ccc(NC(=O)c3cccc(C)c3)cc2)C1` (configuration not stated), the half-maximal activity concentration (AC50) is 12.6 µM (active).
As for `OC1CC2CC[C@H](C1)N2CCCN1c2ccccc2Sc2ccc(Cl)cc21` (some centres not stated), the activity, negative = inhibition was -4.29% [at 11.4 µM] (inactive).
`CCCCC(=O)Nc1sc2c(c1C(=O)OCC)CCC(C=O)=C2Cl`: the concentration at half-maximal activity (AC50) was 15.8 µM (active).
Take `CC(C)OC(=O)c1cc2c(ccn2C)n1CC(=O)N1CCC(Cc2ccccc2)CC1`: the AC50 was 7.08 µM (active).
As for `Cc1ccc(S(=O)(=O)N2CCN(C(=O)C3COc4ccccc4O3)CC2)cc1C` (configuration not stated), the AC50 is 11.2 µM (active).
With `O=C(Oc1oc(-c2ccco2)nc1C=Nc1ccc(Cl)cc1)c1ccco1`, the “activity, negative = inhibition” value was 0.287% (inactive).
Still for that read-out and setting: in the case of `Cc1noc(C)c1C(=O)N1CCC2(CCCN(C(c3ccccc3)c3ccccc3)C2)CC1` it was -26.6% (inactive); in that of `CN(C)c1ncc2nc(-c3cccc(C#N)c3)c(=O)n(C[C@H]3CCCO3)c2n1`, -10.8% (inactive).
With `COc1ccc(CN(C(=O)Cc2cccs2)C(C(=O)NC2CCCC2)c2ccncc2)cc1` (configuration not stated), the AC50 was 1 µM (active).
For the compound `Fc1ccc(Nc2ccnc(-c3ccc4c(c3)OCO4)n2)cc1`, the concentration at half-maximal activity (AC50) is 2 µM (active).
As to `COc1ccc(C(C(=O)NC2CCCC2)N(C(=O)c2snc(-c3ccc(F)cc3)c2N)c2ccccc2)cc1` (configuration not stated), the activity, negative = inhibition was -12% [at 2.29 µM] (inactive).
`CC(=O)NNc1nc2ccccc2s1`: the “activity, negative = inhibition” value is -8.59% (inactive).
As to `O=C(CN1C(=O)C2C3C=CC(C3)C2C1=O)Nc1ccc(C(=O)O)cc1` (configuration not stated), the “activity, negative = inhibition” value is -10.2% (inactive).
In the case of `CCCNC(=O)CC(NS(=O)(=O)c1ccc(Cl)cc1)c1ccco1` (configuration not stated), the AC50 was 22.4 µM (active).
As to `COc1ccccc1CCn1c(=O)c(-c2cc(F)cc(F)c2)nc2cncnc21`, the AC50 is 0.398 µM (active).
With `CC1=C(C(=O)OCc2ccccc2)C(c2ccccc2)NC(=O)N1CCCCCC(=O)O` (configuration not stated), the “activity, negative = inhibition” value was -1.28% (inactive).
On the same count and under the same terms, in the case of `COc1cccc(-c2[nH]nc3c2C(c2ccc(C)o2)C(C#N)=C(N)O3)c1` (configuration not stated) it was -27.5% [at 2.29 µM] (inactive).
For the compound `COc1ccc2[nH]cc(CCNc3nc(-c4ccc(N(C)C)cc4)nc4ccccc34)c2c1`, the half-maximal activity concentration (AC50) is 2.51 µM (active).
As for `Cc1cc(C)n(-c2cc(N3CCN(S(=O)(=O)c4ccc(C)c(C)c4)CC3)ccc2[N+](=O)[O-])n1`, the half-maximal activity concentration (AC50) is 3.16 µM (active).
On to `CCCOc1ccc(CSC(CC(=O)O)C(=O)O)cc1` (configuration not stated), for which the “activity, negative = inhibition” value is -9.38% (inactive).
For `CC(C)(C)NC[C@@H](O)c1ccc(O)c(CO)n1`, the activity, negative = inhibition is 2.12% [at 11.4 µM] (inactive).
As to `CCC/C=C(\CCC)C(NS(=O)(=O)c1ccc(C(F)(F)F)cc1)c1ccccc1` (configuration not stated), the half-maximal activity concentration (AC50) is 10 µM (active).
Consider `Cn1cc(-c2nc3cnc(N4CCNCC4)nc3n(Cc3ccc(F)cc3)c2=O)c2ccccc21`, for which the half-maximal activity concentration (AC50) was 12.6 µM (active).
`Clc1ccc(-c2nnc(-c3ccco3)o2)cc1`: the activity, negative = inhibition is 1.16% [at 11.4 µM] (inactive).
On to `O=C(Nc1ccc(Br)cc1)C1CCC(=O)N1Cc1ccccc1Cl` (configuration not stated), for which the activity, negative = inhibition was -3.06% [at 11.4 µM] (inactive).
Regarding `COCCNc1nc(SCc2ccccc2)nc2sc3c(c12)CCC3`, the AC50 is 12.6 µM (active).
For `Cc1cc(C)cc(N(CC(=O)NCCSc2ccccn2)S(=O)(=O)c2ccccc2)c1`, the concentration at half-maximal activity (AC50) is 3.98 µM (active).
`CCCCN=C1N/C(=C\c2ccco2)C(=O)N1c1ccccc1`: the “activity, negative = inhibition” value is -25.2% (inactive).
As to `COc1ccc2[nH]cc(CCNc3nc(-c4ccc(C(=O)N(C)C)cc4)nc4ccccc34)c2c1`, the AC50 is 2.51 µM (active).
Regarding `COc1ccc(C(C(=O)NC2CCCCC2)N2CCC3(CC2)OCCO3)cc1` (configuration not stated), the AC50 is 4.47 µM (active).
Regarding `COc1ccc(OCCn2c(C)c(/C=N/n3cnnc3)c3ccccc32)cc1`, the half-maximal activity concentration (AC50) is 0.501 µM (active).
As for `COC(=O)N1CCC2(CC1)CN(C(=O)Nc1ccc(OC)cc1)C2`, the “activity, negative = inhibition” value is 2.58% (inactive).
Turning to `COc1ccc(Br)cc1C(=O)Nc1ccc(Cc2ccncc2)cc1`, the half-maximal activity concentration (AC50) is 0.708 µM (active).
For `CO[C@]1(C2=NCCN2)COc2ccccc2O1`, the AC50 result is “inactive”.
`Clc1ccc(-c2nc3ncccn3c2Nc2ccc3c(c2)OCCO3)cc1`: the AC50 is 4.47 µM (active).
Regarding `CCOC(=O)C(CC)(CC)C(=O)/C=C/c1ccc(Br)cc1`, the “activity, negative = inhibition” value is -13.8% (inactive).
For the compound `COc1ccc(OCC(=O)NNC(=O)c2ccc(-c3ccccc3)cc2)cc1`, the “activity, negative = inhibition” value is -12.2% (inactive).
In the case of `CCOC(=O)C1CCCN(C(=O)CSCc2ccccc2)C1` (configuration not stated), the AC50 is 25.1 µM (active).
Same read-out and setting: for `O=C(Oc1ccccc1)N1CCC2(CCCN(c3ccc(-c4ccccc4)cc3)C2)CC1` the value was 31.6 µM (active).
On to `O=C(CCN1C(=O)S/C(=C\c2ccccc2)C1=O)Nc1ccc(S(=O)(=O)Nc2nccs2)cc1`, for which the AC50 was 5.01 µM (active).
In the case of `Cc1ccc(/C=C2\Sc3ccccc3C2=O)s1`, the concentration at half-maximal activity (AC50) is 20 µM (active).
Take `CC(C)=CCC/C(C)=C/CO/N=C1/C[C@@H](O)[C@@H](O)[C@@H]2[C@@H]3C(=O)N(C4CCCCC4)C(=O)[C@H]3CC[C@@H]12`: the activity, negative = inhibition was -27% [at 11.4 µM] (inactive).
On to `CC(=O)c1c(C(C)=O)c(C)n(NC(=O)c2ccncc2)c1C`, for which the “activity, negative = inhibition” value is -3.59% (inactive).
Turning to `CCOC(=O)N/N=C1/C[C@@H](O)[C@@H](O)[C@@H]2[C@@H]3C(=O)N(Cc4ccc5c(c4)OCO5)C(=O)[C@H]3CC[C@@H]12`, the AC50 was 3.98 µM (active).
Take `CCOC(=O)N1CCC(NC(=O)CS(=O)(=O)Cc2nc(-c3cccc(OC)c3)oc2C)CC1`: the half-maximal activity concentration (AC50) was 7.08 µM (active).
Consider `CC(C)CC(C(=O)NCC1CCCO1)N(C(=O)Cn1nnc(-c2ccc(F)cc2)n1)c1cccc(C(F)(F)F)c1` (configuration not stated), for which the AC50 was 10 µM (active).
Consider `C=CCn1c(C)cc(C(=O)CN2C(=O)c3ccccc3C2=O)c1C`, for which the half-maximal activity concentration (AC50) was 2.82 µM (active).
On to `CCOc1ccccc1NC(=O)C(=O)NCC1CCCN1CC` (configuration not stated), for which the “activity, negative = inhibition” value is -6.39% (inactive).
For `C1CCc2nnnn2CC1`, the AC50 entry was “inactive”.
For the compound `O=C(O)c1nn(-c2ccc(Cl)cc2)c2c1C(=O)c1ccccc1C2=O`, the activity, negative = inhibition was -4.55% [at 11.4 µM] (inactive).
As for `Cc1c(NC(=O)C(Sc2ccccc2)c2ccccc2)cccc1[N+](=O)[O-]` (configuration not stated), the activity, negative = inhibition is -28.3% [at 2.29 µM] (inactive).
Take `CCOC(=O)/C(C#N)=C1/C=CN(C)C=N1`: the AC50 result is “inactive”.
In the case of `COc1ccc(OC)c(C2N(c3cc(C)on3)C(=O)C3CCCN32)c1` (configuration not stated), the “activity, negative = inhibition” value is -29.9% (inactive).
As for `CS(=O)(=O)N1CCC2(CCN(c3cccc(-c4ccccc4)c3)CC2)CC1`, the “activity, negative = inhibition” value is -21.2% (inactive).
Consider `COc1ccc(NC(=O)N2CC[C@@]3(CCCN(C(C)=O)C3)C2)cc1`, for which the “activity, negative = inhibition” value is -13.3% (inactive).
On the same count and under the same terms, in the case of `C=CCn1c(SCc2ccccc2)nc2scc(-c3ccc(C)o3)c2c1=O` it was -11.1% (inactive).
Regarding `COC(=O)[C@@]1(Cc2ccc(F)cc2)[C@H]2c3cc(C(=O)N4CCCC4)n(Cc4c(CO)[nH]cc(C)c4=O)c3C[C@H]2CN1C(=O)c1ccccc1`, the half-maximal activity concentration (AC50) was 2 µM (active).
`CC(C)(C)NC(=O)CN(Cc1cccs1)C(=O)CCC(=O)Nc1nccs1`: the half-maximal activity concentration (AC50) was 4.47 µM (active).
As for `N#C/C(=C\c1ccc(O)c(O)c1)C(N)=O`, the “activity, negative = inhibition” value was -22.9% (inactive).
Same read-out and setting: for `Oc1cc(O)c2c(c1)O[C@H](c1ccc(O)c(O)c1)[C@@H](O)[C@@H]2c1c(O)cc(O)c2c1O[C@@H](c1ccc(O)c(O)c1)[C@H](O)C2` the value was -13.1% [at 11.4 µM] (inactive).
For `COc1ccccc1N1CCN(Cc2cc(=O)n3ccsc3n2)CC1`, the “activity, negative = inhibition” value is -11% (inactive).
Consider `Cc1csc(NC(=O)CCNS(=O)(=O)c2ccc3c(c2)c(=O)n(C)c(=O)n3C)n1`, for which the half-maximal activity concentration (AC50) is 7.94 µM (active).

(Values after PubChem BioAssay AID1851 (National Center for Advancing Translational Sciences (NCATS), 2009).)
